Reference: PubChem BioAssay AID2842 (Southern Research Institute, 2010)
Screen size: about 24,000 compounds; about 1,200 (5%) were called active. Not shown: some 2% with an inconclusive outcome. The rule behind the calls is not given here. Not all results are given here.

Assay: Mycobacterium tuberculosis H37Rv growth inhibition, putative kinase inhibitor library, confirmatory dose response (AID 2842);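 for inhibition: bacteria incubated one week before Alamar blue readout; 0% = bacteria only wells and 100% = bacteria with high antibiotic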
Details: M. tuberculosis H37Rv growth inhibition; CC50: measured here: Vero cell cytotoxicity; inhibition: stronger effect = higher value
In the case of `CCN1CCN(c2nc(Nc3ccc(OC)cc3)c3nccnc3n2)CC1`, the inhibition is reported as -0.8% (inactive). For `CCc1ccc(NC(=O)CSc2nc(-c3cccs3)nc3c2c(=O)n(C)c(=O)n3C)cc1`, the inhibition was -5.83% (inactive). With `CCOc1ccc(C(=O)Nc2nnc(C34CC5CC(CC(C5)C3)C4)s2)cc1` the inhibition was 9.95% (inactive). For `COc1ccc(CCNC(=O)C(=O)NCC(c2ccco2)N2CCc3ccccc32)cc1` (configuration not stated), the inhibition was -2.72% (inactive). In the case of `CSc1ccc2nc(Nc3cc(C)ccc3C)sc2c1`, the inhibition is reported as 13.8% (inactive). With `COc1cc(CN2CCNC(=O)C2CC(=O)O)cc(OC)c1` (configuration not stated) the inhibition was -0.59% (inactive). In the case of `COCCOC(=O)C1=C(C)NC(=O)NC1c1ccc(OC)cc1` (configuration not stated), the inhibition is reported as -0.33% (inactive). With `COC(=O)c1ccc(CSc2nnc3[nH]c(=O)c(C)c(C)n23)o1` the inhibition was -3.33% (inactive). With `CC(=O)Nc1ccc(NC(=O)CSc2ccc(-c3ccc(Cl)cc3)nn2)cc1` the inhibition was 0% (inactive). In the case of `O=C(COc1ccccc1F)NC1CC(=O)N(c2ccc(Cl)cc2)C1` (configuration not stated), the inhibition is reported as 7.9% (inactive). For `CCOc1cccc2c1OC(c1cccnc1)N1N=C(c3cccc(O)c3)CC21` (configuration not stated), the inhibition was -10.5% (inactive). With `O=C(CC1Nc2cccc3cccc(c23)NC1=O)Nc1ccc(F)cc1` (configuration not stated) the inhibition was 27.5% (inactive). For `COc1ccc2nc(NC(=O)c3cc(-c4ccccc4)nc4ccccc34)sc2c1`, the CC50 was > 40 µg/mL and the inhibition was 95.1% (inactive). For `COc1cccc(C(=O)COC(=O)c2cc3cc(Br)cc(OC)c3oc2=O)c1`, the inhibition was -0.935% (inactive). With `CCOC(=O)c1nn(-c2ccc(C)cc2)c(=O)cc1NCc1ccncc1` the inhibition was -9.72% (inactive). For `COc1ccc(/C=C2\SC(=S)N(CCC(=O)Nc3nccs3)C2=O)cc1OC`, the inhibition was -4.88% (inactive). For `COc1ccccc1N1C(=O)N(c2cccc([N+](=O)[O-])c2)C2CS(=O)(=O)CC21` (configuration not stated), the inhibition was -5.59% (inactive). For `CCS(=O)(=O)c1ccccc1C(=O)Nc1sc2c(c1C(N)=O)CCC(C)C2` (configuration not stated), the inhibition was -17.6% (inactive). With `O=C(Nc1ccc(F)cc1)c1cn(Cc2ccccc2)cc2c(=O)n(-c3ccccc3)nc1-2` the inhibition was -8.1% (inactive). In the case of `O=C(CCCc1ccccc1)Nc1c(C(=O)Nc2ccc3c(c2)OCO3)oc2ccccc12`, the inhibition is reported as -0.74% (inactive). With `Fc1ccc2nc(Nc3nnc(-c4cccs4)o3)sc2c1` the inhibition was 36% (inactive). In the case of `COc1cccc(-c2nc(C(N)=O)c3[nH]c(=O)n(-c4ccccc4F)c3n2)c1`, the inhibition is reported as -10.4% (inactive). For `Cc1ccc(NC(=O)c2oc3ccccc3c2NC(=O)c2ccc([N+](=O)[O-])cc2)cc1`, the inhibition was 3.31% (inactive). In the case of `COc1ccc2cc(CCNC(=O)c3ccccc3OC)c(=O)[nH]c2c1`, the inhibition is reported as 5.57% (inactive). With `Cc1c(C(=O)O)c2cc(O)ccc2n1C` the inhibition was 12.9% (inactive). For `O=C(CN1C(=O)CCC1=O)Nc1nc(-c2ccc(Cl)c(Cl)c2)cs1`, the inhibition was 0.41% (inactive). With `COc1ccc(Cl)cc1NC(=O)CSc1nnc(CCC(=O)O)c(=O)n1N` the inhibition was -10.7% (inactive). With `O=C(Nc1nc2c(s1)CCCC2)c1coc2ccccc2c1=O` the inhibition was -2.85% (inactive). For `O=C(NCc1ccc2[nH]c3c(c2c1)CCCC3)Nc1ccccc1`, the inhibition was 62.6% (inactive). In the case of `COc1ccc(Nc2ncnc(N)c2[N+](=O)[O-])c(OC)c1`, the inhibition is reported as 0.53% (inactive). In the case of `Cc1ccc(-c2csc(Nc3ccc(O)c(C(=O)O)c3)n2)cc1`, the inhibition is reported as -6.04% (inactive).
